Measurements from PubChem BioAssay (NCATS).
Where “and” joins values, the source holds several entries; their conditions need not be identical. Equal values may be shown once. Results filed as inconclusive are left out. Values without a mark were called inactive. Calls of active or inactive are those of the source. Calls follow the shape of the dose curve; as a rule, active = well fitted inhibition curve with a large enough effect; inconclusive = small, poorly fitted or top-dose-only effect; inactive = flat fitted curve, though single readings scatter. Where a SMILES comes first, the peptide text is derived from it. Bridges are numbered along the chain shown (N, C = ends).

tested on: KB-3-1; experiment: Cytotoxic Profiling of Annotated Libraries Using Quantitative High-Throughput Screening (AID 1296008); conditions: Five cell lines viability, CellTiter-Glo ATP luminescence, 48-72 h; max response: stronger effect = lower value; also: nearly all actives have a fitted effect of over 60% in size
Procedure, shortened: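 Cytotoxicity was measured as CellTiter-Glo ATP luminescence, read after 10 min at room temperature. Compound treatment of the cells lasted 48 or 72 hr at 37 degrees Celsius in a qHTS format.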
% is scaled to controls: 0 for no effect and ±100 for the full control effect; potency is read from the fitted curve at half-maximal effect.

Row | SMILES | max response | Potency | outcome
1 | C[C@H]1C[C@@H]2[C@H]([C@@H](O)C[C@@]3(C)[C@H]2CC[C@]3(O)C(=O)COC(=O)CCC(=O)O)[C@@]2(C)C=CC(=O)C=C12 | -6.8% |  | 
2 | CC(NC(=O)Cc1cc(F)cc(F)c1)C(=O)NC1C(=O)N(C)c2ccccc2-c2ccccc21 (centres undefined) |  | 16.4 µM (active) | 
3 | C[C@@H]1C[C@H]2C3C[C@H](F)C4=CC(=O)C=CC4(C)[C@@]3(F)[C@@H](O)CC2(C)[C@@]1(O)C(=O)COC(=O)C(C)(C)C (some centres undefined) | 27.2% |  | 
4 | Cc1ccc(C2(O)CCN(CCCC(=O)c3ccc(F)cc3)CC2)cc1 | -11.9% |  | 
5 | COC(C)=O | -9.47% |  | 
6 | CCC(=O)Oc1ccc2c(c1)CC[C@@H]1[C@@H]2CC[C@]2(C)[C@@H](OC(=O)CC)CC[C@@H]12 | -26.3% |  | 
7 | Cn1nnnc1SCC1=C(C(=O)O)N2C(=O)[C@@H](NC(=O)[C@H](OC=O)c3ccccc3)[C@H]2SC1 | -7.31% |  | 
8 | CCCCCCCCCCCCCCCC(=O)OC/C=C(C)/C=C/C=C(C)/C=C/C1=C(C)CCCC1(C)C | -13.6% |  | 
9 | Cc1ccccc1CNc1ncnc2c1ncn2[C@@H]1O[C@H](CO)[C@@H](O)[C@H]1O | -19% |  | 
10 | CS(=O)(=O)Nc1cc2occ(NC=O)c(=O)c2cc1Oc1ccccc1 | 1.81% |  | 
11 | O=P(O)(O)OC(CO)CO | 1.53% |  | 
12 | CC(C)c1cccc(C(C)C)c1NC(=O)Nc1ccc(Sc2ccc([N+](=O)[O-])cc2)cc1 |  | 10.3 µM (active) | 
13 | OCC(O)COc1ccc(Cl)cc1 (centres undefined) | -9.74% |  | 
14 | Cc1cccc(C)c1N(CCCc1cccnc1)C(=O)C(C)N (centres undefined) | -6.26% |  | 
15 | Cc1c(N)nc(C(CC(N)=O)NCC(N)C(N)=O)nc1C(=O)NC(C(=O)NC(C)C(O)C(C)C(=O)NC(C(=O)NCCc1nc(-c2nc(C(=O)NCCCN[C@@H](C)c3ccccc3)cs2)cs1)C(C)O)C(O[C@@H]1O[C@@H](CO)[C@@H](O)[C@H](O)[C@@H]1O[C@H]1O[C@H](CO)[C@@H](O)[C@H](OC(N)=O)[C@@H]1O)c1cnc[nH]1 (some centres undefined) | -0.767% |  | 
16 | CN(C)Cc1ccccc1 | -10.5% |  | 
17 | CC(CN1c2ccccc2Sc2ccc(S(=O)(=O)N(C)C)cc21)N(C)C (centres undefined) | -2.65% |  | 
18 | C/C(=C(\CCOC(=O)c1ccccc1)SS/C(CCOC(=O)c1ccccc1)=C(/C)N(C=O)Cc1cnc(C)nc1N)N(C=O)Cc1cnc(C)nc1N | -12.4% |  | 
19 | C[C@H]1C[C@H]2[C@@H]3CCC4=CC(=O)C=C[C@]4(C)[C@@]3(F)[C@@H](O)C[C@]2(C)[C@@]1(O)C(=O)CCl | -8.19% |  | 
20 | CC(=O)CC(=O)Nc1ccc(Cl)c(C(F)(F)F)c1 |  | 23.1 µM (active) | 

Row | SMILES | max response | Potency | outcome
21 | CC1=C(C(=O)OCCN(Cc2ccccc2)c2ccccc2)C(c2cccc([N+](=O)[O-])c2)C(P2(=O)OCC(C)(C)CO2)=C(C)N1 (centres undefined) | 26.8% |  | 
22 | Cc1cc(-n2c(=O)[nH]c(=O)n(C)c2=O)ccc1Oc1ccc(S(=O)(=O)C(F)(F)F)cc1 | 28.3% |  | 
23 | C[C@H](/C=C/[C@H](C)C(C)(C)O)[C@H]1CC[C@H]2/C(=C/C=C3C[C@@H](O)C[C@H](O)C3)CCC[C@]12C | 23% |  | 
24 | CC(=O)O[C@H]1CC[C@]2(C)[C@H]3CC[C@]4(C)Oc5oc(C)cc(=O)c5C[C@H]4[C@]3(C)CC[C@H]2C1(C)C |  |  | inactive
25 | CC[C@H]1OC(=O)[C@H](C)[C@@H](O[C@H]2C[C@@](C)(OC)[C@@H](O)[C@H](C)O2)[C@H](C)[C@@H](O[C@@H]2O[C@H](C)C[C@H](N(C)C)[C@H]2O)[C@](C)(O)C[C@@H](C)[C@@H]2N[C@@H](COCCOC)O[C@@H]([C@H]2C)[C@]1(C)O | -15.7% |  | 
26 | CC(=O)N[C@@H](C=O)[C@H](O)[C@H](O)[C@@H](O)CO | 5.53% and 4.97% |  | 
27 | O=C1C(c2[nH]c3ccc(S(=O)(=O)O)cc3c2O)=Nc2ccc(S(=O)(=O)O)cc21 | 3.94% and -6.29% |  | 
28 | CCn1c(=O)c(-c2ccc(-c3cncs3)cc2Cl)cc2cnc(Nc3ccc(N4CCN(C)CC4)cc3)nc21 |  | 10.3 µM (active) | 
29 | C/C(=C(/CCO)SSCC1CCCO1)N(C=O)Cc1cnc(C)nc1N (centres undefined) | -15.4% and -10.3% |  | 
30 | O=C[C@H](O)[C@@H](O)[C@H](O[C@H]1O[C@H](CO)[C@@H](O[C@H]2O[C@H](CO)[C@@H](O)[C@H](O)[C@H]2O)[C@H](O)[C@H]1O)[C@H](O)CO | -9.17% |  | 
31 | CCCN(CC)C(CC)C(=O)Nc1c(C)cccc1C (centres undefined) | -6.86% |  | 
32 | O=C(O)c1ccccc1[O-].O=C(O)c1ccccc1[O-].[Zn+2] | -8.24% |  | 
33 | CO/N=C(\C(=O)N[C@@H]1C(=O)N2C(C(=O)OCOC(=O)C(C)(C)C)=C(/C=C\c3scnc3C)CS[C@H]12)c1csc(N)n1 | -14.1% |  | 
34 | CO[C@@H]1[C@@H](O[C@@H]2O[C@H](C)[C@@H](O[C@H]3C[C@@](C)(O)[C@@H](OC(=O)CC(C)C)[C@H](C)O3)[C@H](N(C)C)[C@H]2O)[C@@H](CC=O)C[C@@H](C)[C@@H](O)/C=C/C=C/C[C@@H](C)OC(=O)C[C@H]1O | -0.235% |  | 
35 | C=CS(=O)(=O)O | -7.41% |  | 
36 | COc1ccc(CNCC(O)COc2ccc3[nH]c(=O)ccc3c2)cc1OC (centres undefined) | 2.61% |  | 
37 | NCCCC[C@H](NC(=O)[C@@H]1CCCN1C(=O)[C@@H]1CSSC[C@H](NC(=O)CNC(=O)CNC(=O)CN)C(=O)N[C@@H](Cc2ccc(O)cc2)C(=O)N[C@@H](Cc2ccccc2)C(=O)N[C@@H](CCC(N)=O)C(=O)N[C@@H](CC(N)=O)C(=O)N1)C(=O)NCC(N)=O (H-GGGCYFQNCPKG-NH2; disulfide 4-9) | -6.41% |  | 
38 | CN1CCN(C2=Nc3ccccc3Cc3ccccc32)CC1 | 2.98% |  | 
39 | O=C[C@H](O)[C@@H](O)[C@H](O)[C@H](O)CO | -5.79% |  | 
